# Compound activity from PubChem BioAssay.
# BLM inh = Bloom syndrome helicase (human) inhibition | P54132 | Potency, µM (highest dose often 56.1 µM), for inactives: at the top dose activity change, negative = inhibition, usual class: inhibitors | AID 2528 | recombinant BLM DNA unwinding, fluorescence dequenching | 350,000 tested, 0.2% active;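 also: plate controls were vehicle for no effect and no enzyme for full effect; nearly all actives have a fitted effect of over 35% in size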
# APEX1 inh = inhibitors of human APE1 endonuclease | recombinant APE1, TAMRA/BHQ-2 abasic DNA cleavage fluorescence | 350,000 tested, 0.35% active | P27695 | AID 2517 | Potency, µM (series often up to 65.8 µM), for the others: top-dose activity change, negative = inhibition, hits mostly inhibitors;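 also: plate controls were vehicle for no effect and reference inhibitor for full effect; nearly all actives have a fitted effect of over 55% in size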
# Target sequence (P27695 whole entry, looked up): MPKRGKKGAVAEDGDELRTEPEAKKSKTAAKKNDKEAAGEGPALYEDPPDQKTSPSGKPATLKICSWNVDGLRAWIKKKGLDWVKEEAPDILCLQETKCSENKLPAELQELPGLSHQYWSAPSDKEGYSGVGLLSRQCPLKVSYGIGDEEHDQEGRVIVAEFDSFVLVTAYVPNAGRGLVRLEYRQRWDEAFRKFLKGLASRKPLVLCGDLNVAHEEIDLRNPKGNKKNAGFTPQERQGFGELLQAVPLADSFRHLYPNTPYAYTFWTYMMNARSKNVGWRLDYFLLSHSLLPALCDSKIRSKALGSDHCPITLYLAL
#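 APE1 at 0.75 nM preincubated 15 min at room temperature with compound. Reaction then started with 50 nM double-stranded THF-abasic substrate labelled with TAMRA/BHQ-2, and 525/598 nm fluorescence read kinetically. Activity taken as third-minus-first read difference, normalized to DMSO and NSC13755 controls.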
# GCN5L2 inh = GCN5L2 (KAT2A) acetyltransferase inhibition; Potency, µM (top dose mostly 58.9 µM), inactives show top-dose activity change, negative = inhibition, hits mostly inhibitors; Q92830; AID 504327; 390,000 tested, 0.21% active; GCN5L2 HAT assay, ThioGlo1 CoA-SH fluorescence
#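 Compounds, pin-transferred from DMSO stocks, meet 20nM GCN5L2 for 15 min before the reaction begins with H3(1-25) peptide (75uM) and acetyl-CoA (70uM). Thiol-reactive ThioGlo1 reports CoA release over 20 min at room temperature.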
# RECQ1 inh = inhibitors of human RECQ1 DNA helicase; RECQ1 DNA unwinding, red fluorescence kinetic read; Potency, µM (top dose mostly 57.3 µM), for inactives: top-dose activity, negative = inhibition, most hits filed as inhibitors; 240,000 tested, 0.54% active; AID 2549;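 also: plate controls were vehicle for no effect and no enzyme for full effect; nearly all actives have a fitted effect of over 30% in size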
#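 RECQ1T1 50 nM; forked duplex (20 bp + 30-nt ss tails) 200 nM, ATP 2 mM final; pH 8.0, 2 mM MgCl2, 2.5 ug/ml poly(dI-dC); 15 min compound preincubation; discontinuous kinetic read over 2 h at RT.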
# KDM4E inh = blocks human JMJD2E demethylase activity; Potency, µM (highest dose often 57.1 µM), without a hit: at the top dose activity change, negative = inhibition, most hits filed as inhibitors; AID 2147; 230,000 tested, 1.6% active; JMJD2E catalytic domain, FDH-coupled NADH fluorescence (FDH is formaldehyde dehydrogenase);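 also: 0% = wells with enzyme and -100% = buffer wells without enzyme; nearly all actives have a fitted effect of over 50% in size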
# Target sequence (B2RXH2 1-337 limits assumed): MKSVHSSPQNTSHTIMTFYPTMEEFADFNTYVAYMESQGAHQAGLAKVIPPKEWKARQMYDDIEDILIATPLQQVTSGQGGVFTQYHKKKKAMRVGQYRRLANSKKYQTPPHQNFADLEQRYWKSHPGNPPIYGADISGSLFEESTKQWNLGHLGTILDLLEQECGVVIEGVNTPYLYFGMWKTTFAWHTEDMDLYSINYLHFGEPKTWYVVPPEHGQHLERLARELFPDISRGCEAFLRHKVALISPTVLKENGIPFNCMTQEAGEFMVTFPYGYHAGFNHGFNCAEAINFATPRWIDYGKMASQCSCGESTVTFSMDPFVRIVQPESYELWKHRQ
# L3MBTL1 inh = blocks human L3MBTL1. Q9Y468. AlphaScreen L3MBTL1–H3K9me1 peptide binding. Potency, µM (titrated, usually from 57.1 µM), without a hit: at the highest dose activity, negative = inhibition, hits mostly inhibitors. 230,000 tested, 0.66% active; also: nearly all actives have a fitted effect of over 60% in size
#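 L3MBTL1 50 nM + b-AHA-H3(1-15)K9me1 75 nM, 30 min RT; compound added, 30 min RT; streptavidin donor/Ni-chelate acceptor beads 10 ug/mL each final, 30 min RT dark; AlphaScreen read.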
# * marks the source's active call; other numbers are inactive results; i = inactive; u = inconclusive; x = no result given; ! = not active in a repeat; [ ] = another dose, or the depositor's remark. The sample as a whole holds a higher share of hits than the screen did. Unless noted, calls follow the shape of the dose curve; as a rule, active = well fitted curve in the direction sought with a large enough effect; inconclusive = small, poorly fitted or top-dose-only effect, or another doubt; inactive = no such curve, though single readings can be large; an effect the other way counts as inactive or inconclusive. Unless noted, % is scaled to controls: 0 for no effect and ±100 for the full control effect; potency is read from the fitted curve at half-maximal effect.
SMILES,BLM inh,APEX1 inh,GCN5L2 inh,RECQ1 inh,KDM4E inh,L3MBTL1 inh
C=CCOc1ccc(CC2C(=O)N(C)C(=O)N(C)C2=O)cc1,-18.3%,0.8%,-12.7%,-16.0%,7.8%,-11.9%
C=CC(C)=O,x,4.6%,x,0.8%,x,x
CCC1(C)OC(c2ccccc2)=C/C(=C/C=C2C(=O)NC(=O)NC2=O)O1 (centres undefined),-23.2%,5.2%,-1.1%,8.91µM*,8.7%,u
COc1cccc(-n2c(/C=C/c3ccc(O)c(O)c3)nc3ccccc3c2=O)c1,-24.0%,u,-12.7%,-17.1%,31.6µM*,-7.2%
N#CC(Cl)Cl,x,3.3%,x,-2.4%,x,x
CO[C@H]1C=C2CCN(C)[C@@H]2[C@@H]2c3cc4c(cc3C(=O)O[C@H]21)OCO4,4.7%[21.4 µM],u,6.2%[21.4 µM],3.9%[25.9 µM],u,x
O=C1NC(=O)C(=Cc2ccc(N3CCOCC3)o2)C(=O)N1,0.2%,0.8%,2.8%,15.5%,17.8µM*,-8.1%
CC(=O)Oc1ccc2c3c1OC1[C@@H](OC(C)=O)C=C[C@H]4[C@H](C2)N(C)CC[C@]314 (some centres undefined),-2.0%,x,-2.2%,x,x,x
NCC#Cc1ccccc1,x,-0.5%,x,-7.5%,-26.3%,x
O=C(O)c1cccc2c1NC(C(=O)O)C1CC(Sc3ccccc3[N+](=O)[O-])C(Cl)C21 (centres undefined),u,2.9%,u,2.9%,-1.6%,2.24µM*
C#CCN(C)[C@@H](C)Cc1ccccc1,-1.0%,x,11.2µM*,-5.5%[25.9 µM],1.7%[25.5 µM],x
COc1ccc(/C=C/C(=O)N2CC3C[C@@H](C2)Cn2c3cccc2=O)cc1OC,0.2%,0.6%,x,-10.6%,u,x
O=C1NO[C@H]2[C@@H]1CN[C@@H]2C(=O)O,-0.4%,u,x,-8.4%,-20.5%,x
Cc1c(OCC(F)(F)F)ccnc1CS(=O)c1nc2ccccc2[nH]1 (centres undefined),-9.6%,3.2%,-8.3%,24.7%,14.1µM*!,-17.3%
CN(C)C1C(=O)C(C(N)=O)C(=O)C2(O)C(=O)C3C(=O)c4c(O)cccc4C(C)(O)C3C(O)C12 (centres undefined),-5.3%,x,10µM*,i,x,x
O=C1C=Cc2ccccc2C1=O,-0.6%,u,28.2µM*,28.2µM*,14.1µM*,-25.0%
CCN1/C(=C\C=C\C2=[N+](CC)c3ccccc3C2(C)C)C(C)(C)c2ccccc21,7.94µM*,31.6µM*,-5.9%,28.2µM*,-10.5%,x
COc1ccc(-n2c(/C=C/c3ccc(O)c(OC)c3)nc3ccccc3c2=O)cc1,-5.1%,-6.2%,-13.6%,x,x,7.3%
COC(=O)c1nc(-c2ccc3c(n2)C(=O)C(N)=C(OC)C3=O)c(N)c(-c2ccc(OC)c(OC)c2O)c1C,-18.4%,u,-7.1%,9.9%,20µM*,x
NC(=O)CI,x,-0.4%,10µM*,u,31.6µM*,x
O=C(O)c1cc[c]([Hg][Cl])cc1,x,17.0%,0.251µM*,-9.1%,u,8.2%
C=CCN1CCC23c4c5ccc(O)c4OC2/C(=N/N=C2\CCC4(O)C6Cc7ccc(O)c8c7C4(CCN6CC=C)C2O8)CCC3(O)C1C5 (centres undefined),x,7.0%,-9.7%,3.7%,x,x
CC[C@@]1(O)C(=O)OCc2c1cc1n(c2=O)Cc2cc3c(NC(=O)CN)cccc3nc2-1,-4.7%,9.6%,-4.0%,0.8%,u,52.9%
NNCc1cccc(O)c1,3.2%,-11.4%,-15.1%,-8.6%,22.4µM*!,x
O=c1c2ccccc2nc(/C=C/c2ccc(O)cc2)n1-c1ccc(O)cc1,-9.4%,26.3%,-0.4%,x,x,x
SMILES,BLM inh,APEX1 inh,GCN5L2 inh,RECQ1 inh,KDM4E inh,L3MBTL1 inh
CCC[CH2][Sn]([Cl])([Cl])[Cl],x,-3.1%,x,-1.9%,x,x
CO/N=C(\C(=O)N[C@@H]1C(=O)N2C(C(=O)O)=C(CSc3nc(=O)c(O)nn3C)CS[C@H]12)c1csc(N)n1,x,14.1µM*,x,x,x,x
N#C/C(=C\c1ccc(O)c(O)c1)C(N)=S,u,12.6µM*,x,5.62µM*!,u,x
CC(=O)O[C@H]1C[C@H](O[C@H]2[C@@H](O)C[C@H](O[C@H]3[C@@H](O)C[C@H](O[C@H]4CC[C@@]5(C)[C@H](CC[C@@H]6[C@@H]5C[C@@H](O)[C@]5(C)[C@@H](C7=CC(=O)OC7)CC[C@]65O)C4)O[C@@H]3C)O[C@@H]2C)O[C@H](C)[C@H]1O[C@@H]1O[C@H](CO)[C@@H](O)[C@H](O)[C@H]1O,x,3.3%,x,x,x,x
CN(C)[C@@H]1C(=O)C(C(N)=O)=C(O)[C@@]2(O)C(=O)C3=C(O)c4c(O)ccc(Cl)c4[C@@](C)(O)[C@H]3C[C@@H]12,-5.8%,45.4%,-17.6%,x,x,x
Cl.Cl.Cl.Cl.Cl.Cl.N.N.N.N.NNNNN.NNNNN.O.O.[Ru].[Ru].[Ru],25.1µM*,-3.2%,u,12.6µM*,31.6µM*,x
COC(=O)[C@@H]1C[C@H](OC(C)=O)C(=O)[C@H]2[C@@]1(C)CC[C@H]1C(=O)O[C@H](c3ccoc3)C[C@]21C,4.3%,-4.3%,-3.9%,-14.7%,x,x
CC(=O)[O-].CC(=O)[O-].O.O.[Cd+2],x,0.794µM*,x,-21.9%,x,x
CC1C(=O)OC2CCN3CC=C(COC(=O)[C@](C)(O)[C@]1(C)O)C23 (some centres undefined),-7.0%,-1.5%,0.6%,13.3%,-16.6%,x
CC1CC[C@@]2(NC1)OC1CC3C4CC[C@@H]5CC(O)CC[C@@]5(C)C4CC[C@]3(C)C1C2C (some centres undefined),-8.0%,x,0.1%,17.4%,-7.3%,x
CCOC(=O)c1ccc(N2C(=O)CC(N3CC=C(c4ccc(F)cc4)CC3)C2=O)cc1 (centres undefined),-4.4%,-11.6%,u,-11.1%,14.1µM*,u
CN(C)[C@@H]1C(=O)C(C(N)=O)=C(O)[C@@]2(O)C(=O)C3=C(O)c4c(O)cccc4[C@@](C)(O)[C@H]3[C@H](O)[C@@H]12,-16.8%,7.94µM*!,28.2µM*!,11.2µM*!,u,1µM*!
Nc1nonc1C(=O)N/N=C/c1ccc([N+](=O)[O-])o1,-9.4%,-1.2%,-7.6%,-0.6%,-5.1%,35.5µM*
Cn1c(O)c(C=NCC2CCNCC2)c(=O)n(C)c1=O,-7.9%,-2.4%,-1.0%,-3.9%,u,8.3%[11.4 µM]
Cn1cccc1-c1cccnc1,x,2.1%,-10.5%,-9.0%,x,x
O=c1c2ccccc2nc(/C=C/c2ccc(O)cc2)n1-c1cccc(O)c1,25.1µM*,u,u,-13.3%,u,u
CC(=O)c1ccc2c(c1)C1C(Cl)C(Sc3ccccc3[N+](=O)[O-])CC1C(C(=O)O)N2 (centres undefined),u,u,-5.6%,u,u,3.98µM*
O=C1c2ccccc2C(=O)c2ccccc21,2.4%,-3.7%,3.2%,-9.1%,3.5%,x
O=[N+]([O-])c1ccc(N2CCCC2)c2ccncc12,-7.4%,-6.5%,0.8%,-3.1%,1.4%,x
O=C(O)c1cccc(Cl)c1,x,-0.9%,x,1.1%,x,x
CCN1C[C@]2(C)CC[C@H](OC)[C@]34C5C[C@@H]6CC[C@@](O)(C5C(=O)O6)C(C13)[C@@H](OC(=O)c1ccccc1)C24,1.0%,4.0%,x,-15.3%,7.9%,x
